Twelve compounds from PubChem BioAssay (Tox21) can be followed below.

Each structure is given as a SMILES string. Results filed as inconclusive are left out. The source made the active and inactive calls. Unless noted, calls follow the shape of the dose curve; as a rule, active = well fitted curve in the direction sought with a large enough effect in the repeat runs; inconclusive = weak or mixed curves; inactive = no such curve, though single readings can be large; an effect the other way counts as inactive or inconclusive.

Assay [1] is described as follows: qHTS assay to identify small molecule agonists of the vitamin D receptor (VDR) signaling pathway - cell viability counter screen (AID 743224). Also: % is scaled to controls: 0 for no effect and ±100 for the full control effect; nearly all actives have a fitted effect of over 50% in size. The method in brief:
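Plated VDR-bla cells (4 h, 37C) received compound, incubated 16 h, then LiveBLAzer substrate 2 h RT; CellTiter-Glo added afterwards, luminescence read at 30 min.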
In general terms: Quantitative high-throughput screening tests each substance at several concentrations.

The nature of assay [2]: qHTS assay to identify small molecule antagonists of the vitamin D receptor (VDR) signaling pathway - cell viability counter screen (AID 743225). Also: nearly all actives have a fitted effect of over 50% in size. Also: potency is read from the fitted curve at half-maximal effect. The method, boiled down: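 VDR-bla HEK 293T cells, 4 h pre-incubation at 37C, then compound plus 1-alpha,25-dihydroxyvitamin D3 (3 nM final) for 16 h. After the beta-lactamase FRET read, CellTiter-Glo was added to the same wells; luminescence after 30 min at room temperature.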

Assay [3] is described as follows: qHTS assay to identify small molecule agonists of the NFkB signaling pathway (AID 1159509; active = well fitted curve in the direction sought with a large enough effect in the signal ratio in the repeat runs, not every such curve was filed as active; the % refers to the signal ratio; also: % is scaled to controls: 0 for no effect and ±100 for the full control effect). The method in brief:
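NFkB-bla ME-180 cells carry a beta-lactamase reporter under an NF-kB response element. They were plated overnight, then exposed to compounds for 5 h at 37 C. Read-out is LiveBLAzer FRET after 1.5 hr at room temperature (405 nm excitation; 460/530 nm emission).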

Assay [4] can be described thus: qHTS assay to identify small molecule agonists of the NFkB signaling pathway - cell viability counter screen (AID 1159515; calls by dose curve; also: % is scaled to controls: 0 for no effect and ±100 for the full control effect; nearly all actives have a fitted effect of over 55% in size). The method in brief:
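Using the same wells as the NFkB reporter read, ME-180 NFkB-bla cells given compounds for 5 hr were assessed for viability via CellTiter-Glo, with luminescence taken after a 30 min room-temperature incubation.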

Assay [5] in a line: qHTS assay to identify small molecule antagonists of the retinoid-related orphan receptor gamma (ROR-gamma) signaling pathway - cell viability counter screen (AID 1159520). Also: nearly all actives have a fitted effect of over 50% in size. Also: potency is read from the fitted curve at half-maximal effect. The method in brief: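 Tet-on ROR gamma CHO cells (1,000/well) were plated 4 hr, given compounds in DMSO for 2 hr at 37 C, then induced with 1 uM final doxycycline for 16 hr. Viability was read as ATP by CellTiter-Glo luminescence after 30 min.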

Assay [6] has as its target Nuclear receptor ROR-gamma (Homo sapiens) (UniProt P51449). Nature of the assay: qHTS assay to identify small molecule antagonists of the retinoid-related orphan receptor gamma (ROR-gamma) signaling pathway (AID 1159521; also: nearly all actives have a fitted effect of over 50% in size; also: potency is read from the fitted curve at half-maximal effect). The method in brief:
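Tet-on RORγ CHO cells carrying a ROR response element–luciferase reporter were pretreated with compounds for 2 h, then induced with 1 uM (final) doxycycline hyclate for 16 h at 37 C. Antagonism was read as decreased ONE-Glo luminescence.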

A short description of assay [7]: qHTS assay to identify small molecule agonists of the AP-1 signaling pathway - cell viability counter screen (AID 1159525; calls by dose curve; also: nearly all actives have a fitted effect of over 55% in size). The method, boiled down:
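ME-180 AP-1-bla, 2500 cells/well, Opti-MEM + 0.5% dialyzed FBS; overnight 37 °C; cpd 15-pt titration, 5 h 37 °C; CellTiter-Glo 30 min RT; luminescence read; normalised to TOAB and DMSO controls.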

Assay [8] can be described thus: qHTS assay to identify small molecule agonists of the AP-1 signaling pathway (AID 1159526; calls by dose curve; also: % is scaled to controls: 0 for no effect and ±100 for the full control effect).
Assay [9] can be described thus: qHTS assay to identify small molecule agonists of the RXR signaling pathway - cell viability counter screen (AID 1159529). Also: nearly all actives have a fitted effect of over 50% in size. Also: potency is read from the fitted curve at half-maximal effect. The method in brief: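 RXR-alpha-UAS-bla HEK 293T cells in medium with 2% charcoal-stripped FBS were preincubated 5 hr, then exposed to compounds for 16 hr at 37 C. Viability was read as CellTiter-Glo luminescence after 30 min at room temperature.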

Assay [10] can be described thus: qHTS assay to identify small molecule antagonists of the retinoid acid receptor (RAR) signaling pathway - cell viability counter screen (AID 1159551). Also: nearly all actives have a fitted effect of over 35% in size. Also: potency is read from the fitted curve at half-maximal effect. The method, boiled down: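 Retinol-stimulated (1 uM final) C3RL4 cells, compound 6 h, 37 C; readout CellTiter-Glo luminescence (ATP) after 30 min RT incubation.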
Assay [11] in a line: qHTS assay to identify small molecule agonists of the endoplasmic reticulum stress response signaling pathway - cell viability counter screen (AID 1159517; calls by dose curve). The method, boiled down:
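CellTiter-Glo was added to wells already read for beta-lactamase FRET, and luminescence was recorded 30 min later. Cells: ESRE-bla HeLa, 1,500 per well, compound exposure 5 hr at 37 C.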

Assay [12] is described as follows: qHTS assay to identify small molecule antagonists of the retinoic acid receptor (RAR) signaling pathway (AID 1159552). The method, boiled down: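 RARE-luc C3RL4 cells; cpds + 1 uM (final) retinol, 6 hr, 37 C/5% CO2; luciferase reagent, 30 min RT, luminescence readout. Inhibitors of retinol-driven signal scored.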
Assay [13] is described as follows: qHTS assay to identify small molecule agonists of the retinoic acid receptor (RAR) signaling pathway (AID 1159553). Also: % is scaled to controls: 0 for no effect and ±100 for the full control effect. The following applies: C3RL4 RARE luciferase reporter, agonist, 6 h; activation: at 73.3 µM (top of the series). The method in brief:
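Reporter readout comes from luciferase under RARE control in C3RL4 cells; compound exposure lasts 6 hr at 37 C in 5% CO2, and luminescence is recorded following a 30 min room-temperature incubation with reagent.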

The nature of assay [14]: qHTS assay to identify small molecule agonists of the endoplasmic reticulum stress response signaling pathway (AID 1159516; active = well fitted activation curve with a large enough effect in the signal ratio in the repeat runs, not every such curve was filed as active; the % refers to the signal ratio; also: % is scaled to controls: 0 for no effect and ±100 for the full control effect). The method, boiled down: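 An ESRE-bla HeLa cell assay: compounds were pin-transferred from DMSO onto overnight-plated cells and left 5 hr at 37 C. Substrate was then loaded for 2 hr at room temperature before reading fluorescence at 460 nm and 530 nm.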

The target of assay [15] is Retinoic acid receptor RXR-alpha (Homo sapiens) (UniProt P19793). Nature of the assay: qHTS assay to identify small molecule agonists of the RXR signaling pathway (AID 1159527; calls by dose curve; also: % is scaled to controls: 0 for no effect and ±100 for the full control effect; nearly all actives have a fitted effect of over 35% in size). The method in brief:
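GeneBLAzer RXR-alpha-UAS-bla HEK 293T cells in medium with 2% charcoal-stripped FBS, pre-incubated 5 hr at 37 C, then exposed to compounds 16 hr. Beta-lactamase reporter read by FRET substrate, 2 hr room temperature, 460/530 nm emission.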

Retinoic acid receptor RXR-alpha (Homo sapiens), sequence (P19793 whole entry, looked up): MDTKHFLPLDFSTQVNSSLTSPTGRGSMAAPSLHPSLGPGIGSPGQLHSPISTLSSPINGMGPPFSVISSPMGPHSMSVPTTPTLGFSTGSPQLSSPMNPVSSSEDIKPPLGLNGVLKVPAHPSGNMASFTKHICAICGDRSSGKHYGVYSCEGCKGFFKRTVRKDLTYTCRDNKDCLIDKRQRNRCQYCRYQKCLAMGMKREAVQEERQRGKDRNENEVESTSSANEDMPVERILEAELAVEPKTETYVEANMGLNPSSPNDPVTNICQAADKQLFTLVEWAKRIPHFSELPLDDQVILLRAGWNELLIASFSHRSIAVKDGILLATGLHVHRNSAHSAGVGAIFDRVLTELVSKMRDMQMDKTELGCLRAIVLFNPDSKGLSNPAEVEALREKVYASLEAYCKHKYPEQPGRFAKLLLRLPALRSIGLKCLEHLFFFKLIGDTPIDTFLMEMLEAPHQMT

For the compound `Cc1ccccc1S`, the Potency entry in assay [1], in [2], in assay [3], in assay [4], in assay [5] and in assay [6] was “inactive” throughout. The Potency entry in assay [7], in assay [8], in assay [9] and in assay [10] was “inactive” throughout.
With `CC(=O)OCCN(CCOC(C)=O)c1ccc(N=Nc2ccc([N+](=O)[O-])cc2C#N)cc1`, the Potency entry in assay [1], in assay [2], in assay [3], in [4], in assay [11] and in assay [7] was “inactive” each time. The Potency entry in assay [8], in assay [9] and in assay [12] was “inactive” in each case. In addition, the Potency in [10] was 48.6 µM (active).
With `Brc1cc2ccccc2c2ccccc12`, the Potency entry in [1], in assay [2], in assay [3], in assay [4], in assay [7] and in assay [12] was “inactive” in each case. In addition, the Potency entry in [13] is “inactive”. Moreover, the Potency in assay [6] was 21.8 µM (active).
Regarding `C/C=C\C/C=C/CCCCCCCCOC(C)=O`, the Potency entry in assay [3], in assay [4], in assay [11], in assay [6], in assay [7] and in assay [10] was “inactive” throughout. In addition, the Potency result in assay [13] was “inactive”.
For the compound `COc1cc(Nc2c(C#N)cnc3cc(OCCCN4CCN(C)CC4)c(OC)cc23)c(Cl)cc1Cl`, the Potency in [2] is 19 µM (active); in assay [9], 8.49 µM (active). For the same compound, the Potency entry in assay [3], in [4], in [11], in [6], in assay [7] and in assay [10] was “inactive” in each case.
For the compound `Cc1ccc(CO)cc1`, the Potency entry in assay [1], in assay [2], in assay [3], in assay [4], in assay [5] and in [6] was “inactive” throughout. Further, the Potency result in assay [7], in assay [8], in assay [9], in assay [10], in assay [12] and in assay [13] was “inactive” throughout.
Take `c1ccc(C[n+]2cccc3ccccc32)cc1`: the Potency result in [3], in assay [4], in [5], in assay [6], in assay [7] and in assay [8] was “inactive” in each case. Further, the Potency result in assay [9], in assay [10], in [12] and in assay [13] was “inactive” in each case.
Consider `C=C1C[C@@]23CC[C@H]4[C@@](C)(CCC[C@@]4(C)C(=O)O[C@@H]4O[C@H](CO)[C@@H](O)[C@H](O)[C@H]4O)[C@@H]2CC[C@]1(O[C@@H]1O[C@H](CO)[C@@H](O)[C@H](O[C@@H]2O[C@H](CO)[C@@H](O)[C@H](O)[C@H]2O)[C@H]1O[C@@H]1O[C@H](CO)[C@@H](O)[C@H](O)[C@H]1O)C3`, for which the Potency result in assay [1], in assay [3], in assay [14], in assay [11], in assay [5] and in assay [6] was “inactive” throughout. Also, the Potency result in assay [7], in assay [8], in assay [15], in assay [9], in [10] and in [12] was “inactive” throughout. In assay [13], the Potency result is “inactive”.
Regarding `C=C(C)CCCC(C)CCO` (centres undefined), the Potency entry in assay [1], in assay [3], in assay [14], in assay [11], in [5] and in assay [6] was “inactive” each time. Further, the Potency result in assay [7], in [8], in assay [15], in assay [9], in assay [10] and in assay [12] was “inactive” each time. Moreover, in assay [13], the Potency result is “inactive”.
Turning to `CCOC(=O)c1ccccc1C(=C1C=C(Br)C(=O)C(Br)=C1)c1cc(Br)c(O)c(Br)c1`, the Potency entry in [1], in assay [2], in assay [3], in assay [4], in [7] and in assay [9] was “inactive” in each case. Further, the Potency entry in assay [10], in [12] and in [13] was “inactive” throughout. For the same compound, the Potency was 51.3 µM (active) in assay [5] and 22.9 µM (active) in assay [6].
For `Oc1cccc(O)c1O`, the Potency result in assay [1], in [3], in assay [4], in assay [11], in assay [6] and in assay [7] was “inactive” each time. Moreover, the Potency result in [12] is “inactive”. The activation in [13] was 3.27% (active).
On to `O=C(OCC(O)CO)c1ccccc1Nc1ccnc2cc(Cl)ccc12` (centres undefined), for which the Potency result in [2], in assay [3], in assay [4], in assay [11], in assay [7] and in assay [8] was “inactive” throughout. Moreover, the Potency result in assay [9], in assay [10] and in assay [12] was “inactive” in each case.
